Test results reported in the supplement of paper PMC10849652.
Targets with a hit are over-represented here; the source holds about 7,900 in all. About 0.6% of all pairs of compound and target were hits. A number with no mark means an inactive call.

Tests used:
Assay in all cases: log2 fold change, soluble protein after heating vs DMSO (PISA); higher = thermal stabilisation; K562 cells, 10 uM, 30 min; active = over 0.2 and 3.5 SD of the protein, either way, in both replicates (recomputed)
erlotinib = compound: C#Cc1cccc(Nc2ncnc3cc(OCCOC)c(OCCOC)cc23)c1 [erlotinib]
Method in brief: (§1)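 Thermal stability values are relative to control samples and come from duplicates. They are expressed as log2 fold changes. For measurement, K562 cells (2×10^6 cells/mL) received 10 μM compound for 30 min, and aliquots were heated for 3 min over 48°C-58°C, pooled, and extracted at 4°C in PBS with 0.5% NP-40. Soluble protein, the supernatant after 21,000xg for 90 min, was quantified by TMTpro 16plex LC-MS/MS with equalised channel sums.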

[1] = compound: C/C(=N\NC(=O)C1=CC(=CC=C1)S(=O)(=O)N2CCOCC2)/C3=C(C=CC(=C3)Cl)O
Method in brief: as §1

[2] = compound: C1=CC(=C(C=C1Cl)C2=NC3=NC=CN=C3C(=N2)NC4=CC=NC=C4)F
Method in brief: as §1

[3] = compound: C1=CC(=CC=C1C2=NC3=C(N2)C=C(C=C3)C(=O)N)OC4=CC=C(C=C4)Cl
Method in brief: as §1

[4] = compound: C1=CC2=C(C=CC(=C2)/C=C\3/C(=O)NC(=NCC4=CC=CS4)S3)N=C1
Method in brief: as §1

[5] = compound: C1=CC2=NC=CN=C2C=C1/C=C/3\C(=O)NC(=O)S3
Method in brief: as §1

[6] = compound: C1=CC=C(C=C1)C2=NC(=C(N2)C3=CC=NC=C3)C4=CC(=C(C=C4)Cl)O
Method in brief: as §1

[7] = compound: C1=CC=C2C(=C1)C3=NNC4=CC=CC(=C43)C2=O
Method in brief: as §1

[8] = compound: C1CCN(C1)C(=O)NC2=CC=CC(=C2)NC3=NC=C(C(=N3)NCCC4=CN=CN4)Br
Method in brief: as §1

[9] = compound: C1CN(CCC1(CC2=CC=C(C=C2)Cl)N)C3=NC=NC4=C3C=CN4
Method in brief: as §1

IRAK-1-4 Inhibitor I = compound: C1COCCN1CCN2C3=CC=CC=C3N=C2NC(=O)C4=CC(=CC=C4)[N+](=O)[O-] [IRAK-1-4 Inhibitor I]
Method in brief: as §1

ibrutinib = compound: C=CC(=O)N1CCC[C@@H](n2nc(-c3ccc(Oc4ccccc4)cc3)c3c(N)ncnc32)C1 [ibrutinib]
Method in brief: as §1

[10] = compound: CC(=O)c1cnc2ccc(-c3cc(Cl)c(O)c(Cl)c3)nc2c1N[C@H]1CC[C@H](CN(C)C)CC1
Method in brief: as §1

ralimetinib = compound: CC(C)(C)Cn1c(N)nc2ccc(-c3[nH]c(C(C)(C)C)nc3-c3ccc(F)cc3)nc21 [ralimetinib]
Method in brief: as §1

[11] = compound: CC(C)(O)CC(=O)NCCn1ccc2ncnc(Nc3ccc(Oc4cccc(C(F)(F)F)c4)c(Cl)c3)c21
Method in brief: as §1

[12] = compound: CC(C)C1=C2N=C(C=C(N2N=C1)NCC3=CC=CC=C3)NCCCCCCN
Method in brief: as §1

[13] = compound: CC(C)C[C@@H](C=O)NC(=O)[C@H](CC(C)C)NC(=O)[C@H](CC(C)C)NC(=O)OCc1ccccc1
Method in brief: as §1

pinometostat = compound: CC(C)N(C[C@H]1O[C@@H](n2cnc3c(N)ncnc32)[C@H](O)[C@@H]1O)[C@H]1C[C@@H](CCc2nc3cc(C(C)(C)C)ccc3[nH]2)C1 [pinometostat]
Method in brief: as §1

[14] = compound: CC1=C(C(CC(=O)N1)C2=CC=C(C=C2)C(F)(F)F)C(=O)NC3=C(C=C4C(=C3)C=NN4)F
Method in brief: as §1

[15] = compound: CC1=C(C2=C(C=C1)C(=O)C3=CC=CC=C3N2CCCN)C
Method in brief: as §1

Sequence of UniProt P13498 (P13498 whole entry, looked up): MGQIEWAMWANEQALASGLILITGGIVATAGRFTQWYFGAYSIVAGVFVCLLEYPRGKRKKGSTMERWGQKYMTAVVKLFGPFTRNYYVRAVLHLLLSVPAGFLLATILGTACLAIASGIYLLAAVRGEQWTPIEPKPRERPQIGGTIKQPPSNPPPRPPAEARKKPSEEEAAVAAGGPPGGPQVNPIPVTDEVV
Sequence of UniProt Q15075 (Q15075 whole entry, looked up): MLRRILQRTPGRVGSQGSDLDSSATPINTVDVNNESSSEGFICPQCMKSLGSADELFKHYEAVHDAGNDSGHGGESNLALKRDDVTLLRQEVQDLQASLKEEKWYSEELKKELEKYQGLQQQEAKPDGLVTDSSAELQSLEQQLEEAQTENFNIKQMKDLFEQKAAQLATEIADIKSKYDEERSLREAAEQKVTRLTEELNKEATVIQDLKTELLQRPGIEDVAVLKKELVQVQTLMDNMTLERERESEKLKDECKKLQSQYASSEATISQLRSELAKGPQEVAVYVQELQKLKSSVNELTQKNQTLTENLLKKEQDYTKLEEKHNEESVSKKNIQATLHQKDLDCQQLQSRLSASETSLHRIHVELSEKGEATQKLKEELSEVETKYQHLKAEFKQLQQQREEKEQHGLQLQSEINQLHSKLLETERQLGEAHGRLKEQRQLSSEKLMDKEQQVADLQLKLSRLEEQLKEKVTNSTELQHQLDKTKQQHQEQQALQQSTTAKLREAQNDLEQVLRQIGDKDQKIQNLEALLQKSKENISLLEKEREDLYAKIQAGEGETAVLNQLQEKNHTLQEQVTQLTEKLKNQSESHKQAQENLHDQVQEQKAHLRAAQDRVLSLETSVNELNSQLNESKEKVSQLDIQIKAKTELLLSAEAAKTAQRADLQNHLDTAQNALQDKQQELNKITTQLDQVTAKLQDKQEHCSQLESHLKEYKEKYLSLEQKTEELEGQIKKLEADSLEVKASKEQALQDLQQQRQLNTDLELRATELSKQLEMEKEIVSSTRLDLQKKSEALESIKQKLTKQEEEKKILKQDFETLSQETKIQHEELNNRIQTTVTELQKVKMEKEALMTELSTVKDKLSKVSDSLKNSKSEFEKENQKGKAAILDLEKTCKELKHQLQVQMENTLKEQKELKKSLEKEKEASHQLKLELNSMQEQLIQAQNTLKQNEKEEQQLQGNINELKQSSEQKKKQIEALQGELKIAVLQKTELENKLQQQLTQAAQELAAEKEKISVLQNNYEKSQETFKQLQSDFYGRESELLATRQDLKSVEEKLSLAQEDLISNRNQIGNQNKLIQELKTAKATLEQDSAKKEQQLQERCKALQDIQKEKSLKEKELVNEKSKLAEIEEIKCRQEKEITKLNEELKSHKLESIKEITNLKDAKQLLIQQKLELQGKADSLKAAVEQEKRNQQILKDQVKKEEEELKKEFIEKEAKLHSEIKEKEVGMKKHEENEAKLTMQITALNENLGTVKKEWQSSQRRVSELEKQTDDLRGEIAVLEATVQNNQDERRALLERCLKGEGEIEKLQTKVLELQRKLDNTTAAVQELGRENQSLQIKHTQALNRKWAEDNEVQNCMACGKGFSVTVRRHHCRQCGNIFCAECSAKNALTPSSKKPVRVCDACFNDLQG
Sequence of UniProt Q7L014 (Q7L014 whole entry, looked up): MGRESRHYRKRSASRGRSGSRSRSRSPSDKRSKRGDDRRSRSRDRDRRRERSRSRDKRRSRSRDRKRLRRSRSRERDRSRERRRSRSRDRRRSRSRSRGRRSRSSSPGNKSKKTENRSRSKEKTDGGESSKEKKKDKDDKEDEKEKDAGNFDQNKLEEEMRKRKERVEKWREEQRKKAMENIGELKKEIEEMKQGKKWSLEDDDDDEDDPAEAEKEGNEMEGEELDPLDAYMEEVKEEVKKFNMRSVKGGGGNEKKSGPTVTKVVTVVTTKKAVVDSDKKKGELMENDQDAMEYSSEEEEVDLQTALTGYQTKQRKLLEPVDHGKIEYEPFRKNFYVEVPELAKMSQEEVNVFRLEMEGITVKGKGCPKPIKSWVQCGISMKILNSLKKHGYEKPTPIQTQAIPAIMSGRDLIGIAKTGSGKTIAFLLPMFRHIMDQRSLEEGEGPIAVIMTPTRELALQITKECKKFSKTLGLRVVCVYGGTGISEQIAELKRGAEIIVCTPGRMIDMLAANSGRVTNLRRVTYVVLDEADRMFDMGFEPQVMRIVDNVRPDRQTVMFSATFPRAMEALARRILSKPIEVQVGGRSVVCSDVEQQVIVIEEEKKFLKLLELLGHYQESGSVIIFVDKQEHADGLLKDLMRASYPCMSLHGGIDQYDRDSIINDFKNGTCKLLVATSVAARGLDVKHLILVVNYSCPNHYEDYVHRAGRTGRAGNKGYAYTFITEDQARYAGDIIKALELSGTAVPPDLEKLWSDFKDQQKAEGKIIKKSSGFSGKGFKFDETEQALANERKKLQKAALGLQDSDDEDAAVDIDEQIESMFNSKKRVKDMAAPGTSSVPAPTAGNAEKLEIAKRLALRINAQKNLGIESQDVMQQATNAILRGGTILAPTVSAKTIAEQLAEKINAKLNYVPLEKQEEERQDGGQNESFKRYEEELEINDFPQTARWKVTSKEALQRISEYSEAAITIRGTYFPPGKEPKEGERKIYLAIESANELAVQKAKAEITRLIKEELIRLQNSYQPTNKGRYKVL
Sequence of UniProt Q9UBR2 (Q9UBR2 whole entry, looked up): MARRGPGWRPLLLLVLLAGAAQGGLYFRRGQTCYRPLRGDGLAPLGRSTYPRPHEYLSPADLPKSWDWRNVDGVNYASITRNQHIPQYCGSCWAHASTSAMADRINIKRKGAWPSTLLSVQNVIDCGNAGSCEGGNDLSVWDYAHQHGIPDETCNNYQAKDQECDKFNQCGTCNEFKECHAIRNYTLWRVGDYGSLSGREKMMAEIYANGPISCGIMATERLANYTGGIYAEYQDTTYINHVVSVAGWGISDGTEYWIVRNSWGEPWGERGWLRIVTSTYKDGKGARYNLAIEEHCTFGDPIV
Sequence of UniProt Q5QJE6 (Q5QJE6 whole entry, looked up): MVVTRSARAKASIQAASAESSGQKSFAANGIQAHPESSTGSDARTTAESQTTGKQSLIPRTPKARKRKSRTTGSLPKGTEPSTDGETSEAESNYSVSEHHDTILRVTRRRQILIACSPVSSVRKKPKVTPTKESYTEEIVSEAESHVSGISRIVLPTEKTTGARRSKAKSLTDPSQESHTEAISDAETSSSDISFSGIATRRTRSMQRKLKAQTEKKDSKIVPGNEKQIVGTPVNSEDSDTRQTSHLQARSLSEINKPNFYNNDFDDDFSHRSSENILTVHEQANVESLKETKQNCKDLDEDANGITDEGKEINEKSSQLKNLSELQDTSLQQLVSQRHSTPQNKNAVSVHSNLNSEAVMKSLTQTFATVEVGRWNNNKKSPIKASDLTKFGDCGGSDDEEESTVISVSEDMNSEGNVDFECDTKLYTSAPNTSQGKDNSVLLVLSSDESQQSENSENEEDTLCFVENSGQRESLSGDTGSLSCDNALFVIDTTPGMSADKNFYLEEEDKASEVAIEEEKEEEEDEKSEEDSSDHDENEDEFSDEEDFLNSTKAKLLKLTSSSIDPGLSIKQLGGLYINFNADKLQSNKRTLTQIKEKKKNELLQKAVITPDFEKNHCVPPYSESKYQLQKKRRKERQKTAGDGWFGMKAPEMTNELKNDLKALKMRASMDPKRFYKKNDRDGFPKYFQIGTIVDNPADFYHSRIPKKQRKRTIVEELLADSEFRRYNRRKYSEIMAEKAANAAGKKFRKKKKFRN
Sequence of UniProt P24534 (P24534 whole entry, looked up): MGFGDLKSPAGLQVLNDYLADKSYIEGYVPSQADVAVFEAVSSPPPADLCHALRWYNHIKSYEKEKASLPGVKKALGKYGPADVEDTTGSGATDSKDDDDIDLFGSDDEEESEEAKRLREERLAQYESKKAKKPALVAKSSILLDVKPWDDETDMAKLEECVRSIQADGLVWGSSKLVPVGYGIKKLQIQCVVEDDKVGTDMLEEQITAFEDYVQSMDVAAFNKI
Sequence of UniProt Q9UK59 (Q9UK59 whole entry, looked up): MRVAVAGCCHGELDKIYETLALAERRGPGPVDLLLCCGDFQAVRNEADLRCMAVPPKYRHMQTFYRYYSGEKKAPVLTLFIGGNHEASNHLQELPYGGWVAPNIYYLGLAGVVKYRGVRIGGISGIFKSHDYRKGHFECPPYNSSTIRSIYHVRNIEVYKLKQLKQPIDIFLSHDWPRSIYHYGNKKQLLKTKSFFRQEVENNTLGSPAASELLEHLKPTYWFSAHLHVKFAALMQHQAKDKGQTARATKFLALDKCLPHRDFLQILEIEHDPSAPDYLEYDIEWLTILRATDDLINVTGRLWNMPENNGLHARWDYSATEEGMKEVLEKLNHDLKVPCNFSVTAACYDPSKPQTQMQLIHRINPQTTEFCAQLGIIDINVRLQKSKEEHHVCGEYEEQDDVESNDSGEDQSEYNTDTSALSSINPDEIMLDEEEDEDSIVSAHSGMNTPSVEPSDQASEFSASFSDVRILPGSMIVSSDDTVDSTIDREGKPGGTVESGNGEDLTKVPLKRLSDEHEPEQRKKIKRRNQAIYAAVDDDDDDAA
Sequence of UniProt P07711 (P07711 whole entry, looked up): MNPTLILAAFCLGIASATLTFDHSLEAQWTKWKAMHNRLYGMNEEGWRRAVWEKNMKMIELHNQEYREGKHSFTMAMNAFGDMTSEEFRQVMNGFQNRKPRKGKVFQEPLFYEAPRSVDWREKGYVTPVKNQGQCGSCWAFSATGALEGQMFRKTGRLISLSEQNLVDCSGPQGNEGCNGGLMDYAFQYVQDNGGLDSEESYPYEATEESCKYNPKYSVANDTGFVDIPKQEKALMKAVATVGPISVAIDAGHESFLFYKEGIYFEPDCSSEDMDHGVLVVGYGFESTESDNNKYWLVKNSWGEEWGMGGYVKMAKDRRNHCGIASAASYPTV
Sequence of UniProt P00374 (P00374 whole entry, looked up): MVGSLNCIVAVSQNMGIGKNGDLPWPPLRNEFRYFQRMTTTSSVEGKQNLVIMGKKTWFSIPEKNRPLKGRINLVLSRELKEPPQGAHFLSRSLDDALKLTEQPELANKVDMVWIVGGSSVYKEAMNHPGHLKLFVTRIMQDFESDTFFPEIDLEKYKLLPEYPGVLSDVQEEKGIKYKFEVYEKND

| Target | log2 fold change (erlotinib) | log2 fold change [1] | log2 fold change [2] | log2 fold change [3] | log2 fold change [4] | log2 fold change [5] | log2 fold change [6] | log2 fold change [7] | log2 fold change [8] | log2 fold change [9] | log2 fold change (IRAK-1-4 Inhibitor I) | log2 fold change (ibrutinib) | log2 fold change [10] | log2 fold change (ralimetinib) | log2 fold change [11] | log2 fold change [12] | log2 fold change [13] | log2 fold change (pinometostat) | log2 fold change [14] | log2 fold change [15] |
| --- | --- | --- | --- | --- | --- | --- | --- | --- | --- | --- | --- | --- | --- | --- | --- | --- | --- | --- | --- | --- |
| ETNK1 (UniProt Q9HBU6) | 0.004 | 0.128 | 0.244 | -0.001 | -0.126 | 0.035 | 0.037 | 0.028 | -0.033 | -0.119 | 0.035 | -0.05 | 0.044 | -0.017 | -0.205 | 0.087 | 0.043 | 0.019 | -0.015 | 0.079 |
| EEA1 (UniProt Q15075) | 0 | -0.016 | 0.046 | 0.003 | 0.01 | 0.046 | -0.046 | -0.031 | 0.009 | 0.05 | 0.037 | 0.002 | 0.02 | -0.068 | 0.013 | 0.025 | -0.022 | -0.041 | 0.001 | -0.004 |
| DDB1 (UniProt Q16531) | -0.03 | 0.006 | 0.009 | 0.022 | 0.003 | 0.014 | -0.019 | -0.032 | 0.018 | 0.04 | 0.038 | 0.026 | 0.002 | -0.053 | -0.008 | 0.071 | -0.017 | -0.03 | 0.022 | -0.001 |
| CYBA (UniProt P13498) | -0.075 | 0.096 | -0.005 | 0.025 | 0.042 | 0.032 | 0.03 | -0.072 | -0.012 | -0.005 | 0.044 | 0.024 | -0.024 | -0.041 | -0.152 | -0.43 (active) | 0.121 | -0.036 | -0.018 | -0.026 |
| CTSZ (UniProt Q9UBR2) | 0.053 | -0.025 | 0.027 | -0.047 | -0.013 | 0.023 | -0.017 | 0.073 | 0.057 | 0.09 | 0.008 | -0.02 | 0.053 | -0.062 | 0 | -0.395 (active) | 0.082 | -0.076 | 0.015 | -0.036 |
| DDX46 (UniProt Q7L014) | 0.053 | 0.23 | 0.134 | 0.081 | 0.034 | 0 | -0.023 | -0.022 | -0.062 | -0.141 | -0.113 | -0.034 | -0.299 | -0.095 | -0.18 | -0.034 | 0.026 | -0.066 | -0.107 | 0.152 |
| DNTTIP2 (UniProt Q5QJE6) | -0.111 | -0.186 | -0.242 | 0.038 | 0.005 | -0.043 | -0.069 | -0.269 | -0.004 | -0.111 | -0.027 | 0.045 | -0.265 | 0.089 | 0.046 | -0.234 | 0.046 | 0.266 | -0.017 | -0.975 (active) |
| DIAPH1 (UniProt O60610) | 0.072 | 0.058 | -0.109 | -0.037 | 0.031 | 0.04 | 0.067 | 0.006 | -0.072 | -0.235 | -0.128 | -0.061 | 0.072 | 0.168 | 0 | -0.373 (active) | 0.07 | 0.213 | -0.017 | -0.08 |
| EXOC2 (UniProt Q96KP1) | 0.07 | 0.083 | -0.027 | -0.045 | 0.05 | 0.006 | -0.013 | 0.054 | -0.014 | -0.119 | -0.092 | -0.018 | -0.048 | 0.08 | -0.052 | -0.43 (active) | 0.027 | 0.172 | -0.216 | 0.007 |
| DHFR (UniProt P00374) | 0.156 | 0 | -0.176 | -0.144 | 0.03 | 0.043 | 0.055 | 0.049 | -0.047 | -0.015 | -0.065 | -0.008 | -0.06 | 0.192 | -0.044 | 0.101 | 0.083 | 0.255 | -0.114 | 0.2 |
| EEF1B2 (UniProt P24534) | -0.006 | 0.033 | -0.028 | -0.058 | 0.008 | -0.036 | 0.027 | 0.02 | 0.064 | -0.058 | -0.01 | -0.054 | 0.009 | 0.003 | 0.011 | -0.069 | 0.04 | 0.001 | -0.027 | 0.047 |
| DBR1 (UniProt Q9UK59) | 0.031 | 0.042 | -0.052 | 0.025 | -0.033 | 0.002 | 0.069 | 0.006 | -0.026 | 0.044 | -0.04 | 0.02 | -0.043 | 0.037 | 0.006 | 0.032 | -0.026 | -0.012 | 0.065 | 0.114 |
| DYRK1A isoform 2 (UniProt Q13627) | 0.034 | 0.039 | -0.058 | 0.019 | -0.095 | -0.173 | -0.027 | -0.064 | -0.093 | -0.067 | -0.001 | -0.009 | -0.358 (active) | -0.046 | -0.042 | -0.254 | 0.064 | 0.055 | -0.014 | 0.144 |
| ECPAS (UniProt Q5VYK3) | 0.058 | 0.087 | 0.001 | -0.06 | 0.042 | 0.009 | 0.048 | -0.01 | -0.028 | -0.018 | -0.117 | -0.09 | 0.009 | 0.082 | -0.139 | -0.094 | 0.564 (active) | 0.055 | 0.021 | 0.092 |
| CTSL (UniProt P07711) | -0.005 | -0.173 | -0.036 | -0.022 | -0.203 | 0.019 | -0.002 | -0.041 | -0.023 | 0.005 | 0.068 | 0.009 | 0.099 | 0.022 | -0.014 | -0.412 (active) | 0.098 | -0.006 | -0.01 | -0.031 |
